PubChem BioAssay (Tox21)
Records with an inconclusive call do not appear. Activity calls are given as the source filed them. Unless noted, the call rests on the fitted dose curve; in most records, active means well fitted curve in the direction sought with a large enough effect in the repeat runs; inconclusive means weak or mixed curves; inactive means no such curve, though single readings can be large; an effect the other way counts as inactive or inconclusive.

How the values were obtained:
[1] = qHTS assay to identify small molecule agonists of the peroxisome proliferator-activated receptor delta (PPARd) signaling pathway - cell viability counter screen (AID 743211); further: nearly all actives have a fitted effect of over 55% in size
Procedure, shortened: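 qHTS cell viability: PPARd-bla HEK293H; 17 h cpd, 37C; CellTiter-Glo, luminescence at 30 min RT.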

[2] = target: Peroxisome proliferator-activated receptor delta (Homo sapiens) (UniProt Q03181); assay: qHTS assay to identify small molecule agonists of the peroxisome proliferator-activated receptor delta (PPARd) signaling pathway (AID 743212; calls by dose curve;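 further: HEK293H cells with PPARd UAS beta-lactamase reporter GeneBLAzer system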)
Chain of Peroxisome proliferator-activated receptor delta (Homo sapiens) (Q03181 whole entry, looked up): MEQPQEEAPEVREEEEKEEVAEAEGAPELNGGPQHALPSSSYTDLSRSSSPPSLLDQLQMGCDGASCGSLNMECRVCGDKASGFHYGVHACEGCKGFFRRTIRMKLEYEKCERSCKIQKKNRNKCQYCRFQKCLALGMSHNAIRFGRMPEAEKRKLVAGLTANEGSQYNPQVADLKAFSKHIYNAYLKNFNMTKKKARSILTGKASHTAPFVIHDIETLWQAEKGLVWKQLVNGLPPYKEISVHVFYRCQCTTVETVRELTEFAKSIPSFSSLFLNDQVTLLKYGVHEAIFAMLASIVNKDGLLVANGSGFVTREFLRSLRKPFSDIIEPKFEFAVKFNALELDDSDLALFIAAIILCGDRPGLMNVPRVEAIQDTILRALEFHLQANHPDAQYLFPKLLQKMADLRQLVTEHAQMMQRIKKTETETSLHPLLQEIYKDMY
Procedure, shortened: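 Quantitative high-throughput agonist screen in a HEK293H beta-lactamase reporter line under UAS control. Compounds in DMSO, at 37 C. Fluorescence read after 2 h with FRET substrate at room temperature.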

[3] = qHTS assay to identify small molecule antagonists of the peroxisome proliferator-activated receptor delta (PPARd) signaling pathway - cell viability counter screen (AID 743213); further: nearly all actives have a fitted effect of over 50% in size
Procedure, shortened: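 In this counter screen, HEK293H cells carrying a UAS-beta-lactamase reporter are co-treated with test compounds and 300 nM L165041 (final) for 17 h at 37 C; cell viability is quantified by CellTiter-Glo luminescence.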

[4] = target: Peroxisome proliferator-activated receptor delta (Homo sapiens) (UniProt Q03181); assay: qHTS assay to identify small molecule antagonists of the peroxisome proliferator-activated receptor delta (PPARd) signaling pathway (AID 743215; active means well fitted inhibition curve with a large enough effect in the signal ratio in the repeat runs, not every such curve was filed as active; the % refers to the signal ratio;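 further: cells stimulated with agonist L165041 at 300 nM final during compound exposure; series mostly up to about 62 µM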)
Procedure, shortened: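 PPARd UAS-bla HEK293H cells were pre-incubated 5 h at 37 C, then given test compounds in DMSO plus agonist L165041 (300 nM final). After 17 h at 37 C, beta-lactamase FRET substrate was added; fluorescence read after 2 h at room temperature.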

[5] = qHTS assay to identify small molecule agonists of the farnesoid-X-receptor (FXR) signaling pathway - cell viability counter screen (AID 743218); further: nearly all actives have a fitted effect of over 45% in size
Procedure, shortened: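 FXR-UAS-bla HEK 293T cells, plated 5 h at 37 C, were exposed to compounds for 16 h at 37 C. CellTiter-Glo was then added to the same wells as the bla readout; luminescence read after 30 min at room temperature.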

[6] = qHTS assay to identify small molecule antagonists of the farnesoid-X-receptor (FXR) signaling pathway - cell viability counter screen (AID 743221; active means well fitted cell-killing curve with a large enough effect in the repeat runs, not every such curve was filed as active; further: nearly all actives have a fitted effect of over 50% in size)
Procedure, shortened: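 After a 5 h settling period, FXR-bla HEK 293T cells receive compound and chenodeoxycholic acid (50 uM final) and incubate 16 h at 37 C; CellTiter-Glo luminescence, read after 30 min at room temperature, reports cell viability.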

[7] = target: Vitamin D3 receptor (Homo sapiens) (UniProt P11473); assay: qHTS assay to identify small molecule agonists of the vitamin D receptor (VDR) signaling pathway (AID 743222; calls by dose curve)
Chain of Vitamin D3 receptor (Homo sapiens) (P11473 whole entry, looked up): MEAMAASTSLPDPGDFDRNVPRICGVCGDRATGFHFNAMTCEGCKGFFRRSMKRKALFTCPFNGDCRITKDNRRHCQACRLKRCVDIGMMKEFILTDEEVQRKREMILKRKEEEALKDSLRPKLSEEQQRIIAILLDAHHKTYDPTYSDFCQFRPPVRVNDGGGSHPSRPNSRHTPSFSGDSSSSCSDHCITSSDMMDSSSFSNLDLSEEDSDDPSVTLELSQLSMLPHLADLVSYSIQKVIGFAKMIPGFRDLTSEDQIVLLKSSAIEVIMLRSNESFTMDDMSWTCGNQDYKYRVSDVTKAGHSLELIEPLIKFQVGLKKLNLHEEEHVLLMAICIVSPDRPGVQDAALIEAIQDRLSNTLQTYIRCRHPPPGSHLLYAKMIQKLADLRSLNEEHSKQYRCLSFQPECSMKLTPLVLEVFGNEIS
Procedure, shortened: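 VDR-bla cells were plated 4 h at 37C/5% CO2, then exposed to compounds in DMSO for 16 h. After LiveBLAzer B/G FRET substrate addition and 2 h at room temperature, beta-lactamase reporter fluorescence was read.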

[8] = target: Bile acid receptor (Homo sapiens) (UniProt Q96RI1); assay: qHTS assay to identify small molecule antagonists of the farnesoid-X-receptor (FXR) signaling pathway (AID 743217; active means well fitted inhibition curve with a large enough effect in the signal ratio in the repeat runs, not every such curve was filed as active; the % refers to the signal ratio)
Chain of Bile acid receptor (Homo sapiens) (Q96RI1 whole entry, looked up): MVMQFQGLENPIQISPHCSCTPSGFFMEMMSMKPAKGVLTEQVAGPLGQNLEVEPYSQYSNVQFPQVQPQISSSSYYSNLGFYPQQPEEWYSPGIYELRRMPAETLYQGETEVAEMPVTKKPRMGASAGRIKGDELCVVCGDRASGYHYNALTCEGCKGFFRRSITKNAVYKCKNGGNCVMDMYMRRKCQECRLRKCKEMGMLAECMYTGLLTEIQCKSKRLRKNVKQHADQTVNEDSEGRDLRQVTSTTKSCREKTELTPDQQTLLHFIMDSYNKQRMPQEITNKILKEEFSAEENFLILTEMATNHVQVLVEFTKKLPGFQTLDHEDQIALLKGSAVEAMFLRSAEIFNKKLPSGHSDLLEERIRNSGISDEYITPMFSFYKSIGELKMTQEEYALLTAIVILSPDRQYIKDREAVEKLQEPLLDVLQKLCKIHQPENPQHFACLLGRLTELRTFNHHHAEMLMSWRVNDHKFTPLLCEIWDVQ
Procedure, shortened: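 FXR-UAS-bla HEK 293T cells pre-incubated 5 h at 37 °C, then exposed to compounds with chenodeoxycholic acid (50 uM final) for 16 h at 37 °C. Beta-lactamase reporter read by LiveBLAzer B/G FRET substrate fluorescence after 2 h at room temperature.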

[9] = target: Vitamin D3 receptor (Homo sapiens) (UniProt P11473); assay: qHTS assay to identify small molecule antagonists of the vitamin D receptor (VDR) signaling pathway (AID 743223; active means well fitted inhibition curve with a large enough effect in the signal ratio in the repeat runs, not every such curve was filed as active; the % refers to the signal ratio)
Procedure, shortened: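 Reporter line VDR-bla; stimulus 1alpha,25-(OH)2 vitamin D3, 3 nM final; compound co-addition, 16 h 37C/5% CO2; LiveBLAzer B/G substrate 2 h RT; fluorescence intensity.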

Measured: Potency

Sc1ccccc1
inactive: [1] | [2] | [3] | [4] | [5] | [6]

CNC(=O)O/N=C(\SC)C(=O)N(C)C
inactive: [1] | [2] | [3] | [4] | [5] | [6] | [7]

OCc1ccco1
inactive: [1] | [2] | [3] | [4] | [8] | [5] | [6] | [9]

CCOP(=S)(OCC)Oc1ccc([N+](=O)[O-])cc1
inactive: [1] | [2] | [3] | [4] | [5] | [6]

CC[N+](=O)[O-]
inactive: [1] | [2] | [3] | [4] | [5] | [6]

Nc1cccc(Cl)c1
inactive: [1] | [2] | [3] | [4] | [8] | [5] | [6] | [9]

O=C(O)COc1ccccc1
inactive: [1] | [2] | [3] | [4] | [5] | [6]

Cc1ccccc1N
inactive: [1] | [2] | [3] | [4] | [5] | [6]

CCNc1nc(Cl)nc(NC(C)C)n1
inactive: [1] | [2] | [3] | [4] | [5] | [6] | [7]

Cc1ccc(O)c(C)c1
inactive: [1] | [2] | [3] | [4] | [5] | [6]

O=S(=O)(O)OOS(=O)(=O)O
inactive: [1] | [2] | [3] | [4] | [5] | [6]

Clc1cnc(Oc2ccc(Oc3ncc(Cl)cc3Cl)cc2)c(Cl)c1
inactive: [1] | [2] | [3] | [4] | [8] | [6] | [9]

FC(F)(F)c1ccc(Cl)cc1
inactive: [1] | [2] | [3] | [4] | [8] | [5] | [6] | [9]

CN(C)C(=O)Cl
inactive: [1] | [2] | [3] | [4] | [5] | [6] | [7]

Cc1cccc(N)c1
inactive: [1] | [2] | [3] | [4] | [5] | [6] | [7]

CN1C(=O)CCS(=O)(=O)C1c1ccc(Cl)cc1 (stereo not drawn)
inactive: [1] | [2] | [3] | [4] | [5] | [6]

CC(C)(C)C(=O)CCl
inactive: [1] | [2] | [3] | [4] | [5] | [6]

OC[C@@H](O)[C@H]1O[C@@H]2O[C@H](C(Cl)(Cl)Cl)O[C@@H]2[C@H]1O
inactive: [1] | [2] | [3] | [4] | [5] | [6]

COc1cc(-c2ccc(N)c(OC)c2)ccc1N
inactive: [1] | [2] | [3] | [4] | [5] | [6]

Cc1cc(Cl)ccc1OC(C)C(=O)O (stereo not drawn)
inactive: [1] | [2] | [3] | [4] | [5] | [6]

O=P1(NCCCl)OCCCN1CCCl (stereo not drawn)
inactive: [1] | [3] | [5] | [6]

COP(=S)(OC)Oc1ccc(SC)c(C)c1
inactive: [1] | [2] | [3] | [4] | [5] | [6] | [9]

ClC(Cl)c1ccccc1
inactive: [1] | [2] | [3] | [4] | [5] | [6] | [9]

C/C=C/c1ccc2c(c1)OCO2
inactive: [1] | [3] | [5] | [6] | [7] | [9]

c1ccc2c(c1)CCCC2
inactive: [1] | [3] | [8] | [5] | [6] | [7]

CN(C)NC(=O)CCC(=O)O
inactive: [1] | [2] | [3] | [4] | [5] | [6] | [9]

CCCCCCCCCCCCCCCCCC(=O)O
inactive: [1] | [3] | [5] | [6]

O=C(O)Cc1ccccc1
inactive: [1] | [3] | [8] | [5] | [6] | [9]

O=[N+]([O-])c1ccc(Cl)cc1
inactive: [1] | [3] | [5] | [6] | [7]

CN(C)C(=O)C(c1ccccc1)c1ccccc1
inactive: [1] | [2] | [3] | [5] | [6] | [7]

C[C@]12CC[C@H](O)CC1=CC[C@@H]1[C@@H]2CC[C@]2(C)C(=O)CC[C@@H]12
inactive: [1] | [2] | [3] | [5] | [6]

Cc1ccc(N=C=O)cc1N=C=O
inactive: [1] | [3] | [5] | [6]

O=[N+]([O-])c1cc([As](=O)(O)O)ccc1O
inactive: [1] | [2] | [3] | [4] | [5] | [6] | [9]

O=C(O)c1cc(Oc2ccc(C(F)(F)F)cc2Cl)ccc1[N+](=O)[O-]
inactive: [1] | [3] | [5] | [6]

Nc1ccc(N)cc1
inactive: [1] | [3] | [8] | [5] | [6] | [7]

C=C(C)C(=O)OCC(CC)CCCC (stereo not drawn)
inactive: [1] | [3] | [5] | [6]

NNc1ccccc1
inactive: [1] | [3] | [5] | [6]

CNC(=O)O/N=C/C(C)(C)S(C)(=O)=O
inactive: [1] | [3] | [5] | [6]

COS(=O)(=O)OC
inactive: [1] | [2] | [3] | [4] | [5] | [6] | [7] | [9]

Cl/C=C/Cl
inactive: [1] | [2] | [3] | [4] | [5] | [6] | [7]

Oc1ccc(Cl)cc1
inactive: [1] | [3] | [5] | [6] | [7]

Cc1ccc(N)cc1
inactive: [1] | [3] | [5] | [6]

N#Cc1ccccn1
inactive: [1] | [3] | [5] | [6]

CNC(=O)O/N=C/C(C)(C)SC
inactive: [1] | [2] | [4] | [8] | [5] | [6]

C=CC#N
inactive: [1] | [3] | [5] | [6] | [7] | [9]

O=C(O)C(Br)Br
inactive: [1] | [3] | [8] | [5] | [6]

CNCC(O)c1ccc(O)cc1 (stereo not drawn)
inactive: [1] | [2] | [3] | [8] | [5] | [6]

C=CC(=O)OCC(CC)CCCC (stereo not drawn)
inactive: [1] | [3] | [5] | [6] | [7]

OCCCCO
inactive: [1] | [3] | [8] | [5] | [6] | [9]

COC(C)(C)CCCC(C)C/C=C/C(C)=C/C(=O)OC(C)C (stereo not drawn)
inactive: [1] | [3] | [5] | [6]

CC12CC1(C)C(=O)N(c1cc(Cl)cc(Cl)c1)C2=O (stereo not drawn)
inactive: [1] | [2] | [3] | [5] | [6]
